Results taken from PubChem BioAssay.
Calls of active or inactive are those of the source.

What was measured:
Albumin (Bos taurus) = Albumin (Bos taurus) (UniProt P02769); assay: bovine serum albumin binders on microarray, profiling panel, artefact control for SMM control protein annotation, biochemical, small-molecule microarray, Alexa647 label, 635/667 nm fluorescence (AID 1118); conditions: BSA-A647 binding, fluorescence 635 nm, higher = more signal;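 note: score merges 667 nm emission intensity and signal-to-noise per printed compound spot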
Albumin (Bos taurus), sequence (P02769 whole entry, looked up): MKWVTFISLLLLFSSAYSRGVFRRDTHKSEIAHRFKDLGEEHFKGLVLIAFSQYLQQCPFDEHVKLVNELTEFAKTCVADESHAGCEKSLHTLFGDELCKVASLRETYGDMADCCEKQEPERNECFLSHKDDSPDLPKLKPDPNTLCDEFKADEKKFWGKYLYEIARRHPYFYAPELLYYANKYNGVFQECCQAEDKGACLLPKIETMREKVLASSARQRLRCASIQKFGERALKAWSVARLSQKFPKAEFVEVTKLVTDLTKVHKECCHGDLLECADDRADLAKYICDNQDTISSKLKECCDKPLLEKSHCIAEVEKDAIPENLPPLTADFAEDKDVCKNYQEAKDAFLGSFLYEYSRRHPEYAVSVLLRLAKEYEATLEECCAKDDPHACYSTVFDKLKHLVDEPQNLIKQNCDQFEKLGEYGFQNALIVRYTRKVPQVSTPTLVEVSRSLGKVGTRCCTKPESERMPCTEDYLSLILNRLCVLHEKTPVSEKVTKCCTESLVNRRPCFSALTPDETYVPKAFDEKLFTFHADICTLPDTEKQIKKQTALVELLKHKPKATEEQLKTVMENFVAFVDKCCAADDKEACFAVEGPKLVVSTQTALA

[1] = small-molecule microarray binders of probe aXIP, primary screen, biochemical, NeuroSMM set, 635/667 nm fluorescence (AID 1119); conditions: higher = more signal, called active from +8 up or from −8 down;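 note: probe is the protein aXip251-270 applied at 1 µg/mL to compound-printed slides; binding of probe to printed compounds measured as 667 nm fluorescence plus signal to noise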
[2] = small-molecule binders of probe aNOTCH3, primary screen, biochemical, small-molecule microarray, 635/667 nm fluorescence (AID 1120); conditions: higher = more signal;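 note: probe is a biotin-tagged antibody raised against NOTCH3 rather than NOTCH3 protein; score merges spot fluorescence near 667 nm with spot signal to noise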
[3] = small-molecule binders of probe aNOTCH2, primary screen, biochemical, small-molecule microarray, 635/667 nm fluorescence (AID 1121); conditions: higher = more signal;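 note: score merges feature fluorescence read at 667 nm with its signal to noise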
[4] = target: Carbonic anhydrase 2 (Homo sapiens) (UniProt P00918); assay: CAII small-molecule binders, profiling panel, biochemical, small-molecule microarray, Alexa647-labelled CAII (AID 1122); conditions: CAII-A647 binding fluorescence, higher = more signal
[5] = COS7 lysate on small-molecule microarray, probe aHis, 635 nm (AID 1123); conditions: COS7 cell lysate, fluorescence, higher = more signal;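 note: z-score combines 667nm fluorescence intensity with signal-to-noise per printed compound spot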
[6] = compound binding in COS7 lysate, probe aLAP1, primary screen, cell lysate, small-molecule microarray (AID 1124); conditions: probe aLAP1, fluorescence, higher = more signal;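 note: lysate comes from COS7 cells expressing LAP1 and is applied at 0.3 µg/mL; score merges spot fluorescence near 667 nm with signal-to-noise over triplicate slides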
Sam68 (KHDRBS1) = assay: Sam68 small-molecule binders, primary screen, biochemical, small-molecule microarray, 635 nm fluorescence (AID 1125); conditions: small-molecule microarray binding, higher = more signal;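 note: score merges 667 nm channel intensity with signal to noise over triplicate slides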
[7] = system: Chordin-like protein 2 (CHRDL2); assay: CHRDL2 small-molecule binders, primary screen, biochemical, small-molecule microarray, 635 nm fluorescence (AID 1126); conditions: small-molecule microarray binding, fluorescence 635 nm; higher = more signal;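 note: printed compound slides probed with Chrdl2 protein at 4 µg/mL for 1 h at 4 C; score merges 667 nm emission intensity with signal to noise over three replicate slides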
[8] = target: Concanavalin-A (Canavalia ensiformis) (UniProt P02866); assay: ConA small-molecule binders, primary screen, artefact control for SMM control protein annotation, biochemical, small-molecule microarray, Alexa647 label, 635 nm (AID 1127); conditions: ConA-A647 binding fluorescence, higher = more signal;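 note: z combines 667 nm emission intensity with signal-to-noise across three replicate slides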
Concanavalin-A (Canavalia ensiformis), sequence (P02866 whole entry, looked up): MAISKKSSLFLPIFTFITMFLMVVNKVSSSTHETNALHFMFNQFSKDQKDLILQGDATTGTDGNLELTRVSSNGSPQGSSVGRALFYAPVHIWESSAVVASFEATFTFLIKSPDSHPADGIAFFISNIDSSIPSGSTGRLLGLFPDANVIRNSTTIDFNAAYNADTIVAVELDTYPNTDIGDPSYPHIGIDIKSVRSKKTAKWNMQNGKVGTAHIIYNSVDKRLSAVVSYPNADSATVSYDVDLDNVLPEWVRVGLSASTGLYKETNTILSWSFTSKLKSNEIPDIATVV

SMILES | composite z-score (Albumin (Bos taurus)) | composite Z-score [1] | composite z-score [2] | composite z-score [3] | composite z-score [4] | composite z-score [5] | composite z-score [6] | composite z-score (Sam68 (KHDRBS1)) | composite z-score [7] | composite z-score [8]
CCCC=C(CCC)[C@@H](NP(=O)(c1ccccc1)c1ccccc1)c1ccc(C(F)(F)F)cc1 | 0.179 | -0.349 (inactive) | 0.26 | 0.0684 | -0.0457 | 0.442 | 0.207 | 1.14 | -0.13 | -0.482
COCCOC(=O)N1C(=O)[C@@]2(c3ccccc31)[C@H](C(=O)N1CCN(c3ncccn3)CC1)[C@H]1C(=O)O[C@H](c3ccccc3)[C@H](c3ccccc3)N1[C@@H]2c1ccc(OCCO)cc1 | 0.329 | 2.41 (inactive) | 0.32 | -0.0029 | 0.512 | 1.36 | 0.341 | 1.12 | 0.292 | 1.13
CC(C)N1CC=CC23O[C@@H]4C=CCOC(=O)[C@@H]4[C@H]2C(=O)N(C(C)CO)[C@@H]3C1=O (stereo not given in full) | -0.385 | 0.365 (inactive) | -0.149 | -0.0891 | 0.406 | 0.0561 | 1.06 | -0.876 | -1.03 | 0.261
CC(C)C(=C=CC[C@@H](O)c1ccccc1OCCO)C[C@@H](O)COCc1ccccc1 | -0.111 | 0.477 (inactive) | -0.132 | 0.0363 | 0.813 | 1.37 | 0.641 | 0.773 | 0.0362 | 0.639
Cc1ccc(S[C@]2(C(=O)NC(C)C)CC(=O)N(Cc3ccccc3C(F)(F)F)[C@@H]2c2ccc(CO)cc2I)cc1 | 0.671 | 0.0903 (inactive) | -0.236 | -0.128 | 0.344 | 0.352 | -0.0811 | 0.0747 | -1.35 | -0.03
COc1c(C)cc(-c2cc3c(c(-c4ccccc4)n2)[Si](C(C)C)(C(C)C)OC3)cc1C | 0.247 | 0.478 (inactive) | -0.116 | -0.21 | -0.185 | -0.591 | -0.154 | -0.5 | 0.652 | 0.134
C[C@]1(C(=O)NC2CC2)c2ccccc2C(=O)N(Cc2ccc(OC(F)(F)F)cc2)[C@H]1c1ccc(CO)cc1 | -0.85 | -0.0189 (inactive) | 0.0271 | 0.0049 | 0.37 | 0.209 | 0.0915 | 0.0003 | -1.14 | -0.698
C=C(COC)/C(=C/C[C@@H](OC(=O)c1ccncc1)c1cccc(OCCO)c1)c1cnc2ccccc2c1 | 0.716 | 0.161 (inactive) | 0.43 | 0.0815 | 1.01 | 1.91 | 0.919 | 1.31 | 1.44 | 1.24
O=C1O[C@@H](c2ccccc2)[C@@H](c2ccccc2)N2[C@@H](c3ccc(O)cc3)[C@]3(C(=O)Nc4ccc(C#CC5=CCCCC5)cc43)[C@@H](C(=O)N3CCN(c4ncccn4)CC3)[C@H]12 | 0.475 | 0.131 (inactive) | -0.0328 | -0.111 | 0.573 | 1.72 | 0.299 | 1.29 | 0.363 | 1.11
COCCOC(=O)N1C(=O)[C@@]2(c3cc(C#Cc4ccc(OC)cc4)ccc31)[C@H](C(=O)N1CCN(c3ncccn3)CC1)[C@H]1C(=O)O[C@H](c3ccccc3)[C@H](c3ccccc3)N1[C@@H]2c1ccccc1OCCO | -0.108 | 0.131 (inactive) | -0.122 | -0.114 | 0.331 | 1.3 | 0.107 | 0.717 | -0.0849 | 0.819
C=CCOC(=O)[C@H]1[C@@H]2C(=O)O[C@@H](c3ccccc3)[C@@H](c3ccccc3)N2[C@@H](c2ccc(OCCOC(=O)[C@H]3C[C@H]4C(=O)N[C@@H](Cc5ccccc5)C(=O)N4[C@H]3c3cccc(OCCO)c3)cc2)[C@]12C(=O)Nc1ccc(I)cc12 | -0.291 | 1.02 (inactive) | 0.071 | -0.117 | 0.487 | -0.0456 | 0.335 | 1.28 | 1.25 | 1.12
CC(CO)N1C(=O)[C@@H]2C3C(=O)OCCC/C=C\[C@H]3OC23C=CCN(Cn2nnc4ccccc42)C(=O)[C@@H]13 (stereo not given in full) | 0.717 | 0.323 (inactive) | -0.192 | -0.14 | 0.869 | -0.202 | -0.237 | -1.07 | 0.034 | -1.01
O=C1NC(=O)C2C1C=CC(C(O)c1ccc3c(c1)OCO3)N2Nc1ccccn1 (stereo not given) | 0.939 | 0.246 (inactive) | -0.0324 | -0.12 | 0.555 | 2.99 | 0.183 | 0.153 | 0.704 | 0.667
COc1cc2c(cc1OC)CN(C(=O)[C@H]1[C@@H]3C(=O)O[C@@H](c4ccccc4)[C@@H](c4ccccc4)N3[C@@H](c3ccc(OCCO)cc3)[C@]13C(=O)Nc1ccc(C#CCCO)cc13)CC2 | 0.592 | 0.524 (inactive) | 0.0418 | 0.0292 | 0.434 | 2.2 | 1.25 | 1.29 | 0.0602 | 1.11
